Measurements: PubChem BioAssay AID686978 (National Center for Advancing Translational Sciences (NCATS), 2013)
Where “and” joins values, the source holds several entries; their conditions need not be identical. Equal entries are not always repeated. Among all 420,000 compounds or so, about 64,000 (15%) were called active. Roughly 27% stayed inconclusive and do not appear here. Calls come from the whole dose curve; as a rule, active = well fitted inhibition curve with a large enough effect; inconclusive = small, poorly fitted or top-dose-only effect; inactive = flat fitted curve, though single readings scatter. A selection follows. Where a call stands in place of a potency, no number is given.

experiment: qHTS for Inhibitors of human tyrosyl-DNA phosphodiesterase 1 (TDP1): qHTS in cells in absence of CPT; conditions: DT40 Tdp1-/- hTDP1 cells, no CPT, ATP luminescence, 48 h; activity change, negative = growth inhibition: at 46.2 µM (top of the series); note: nearly all actives have a fitted effect of over 55% in size
How it was run: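 A cellular qHTS used chicken DT40 cells lacking endogenous Tdp1 but carrying stably transfected human TDP1. Compounds were applied without camptothecin, and cell growth kinetics were judged by ATP-dependent luminescence after ≥48 hr.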
Potency is the fitted concentration of half-maximal effect.

Compound | Potency
Cc1ccc(O)c(NC(=O)CCS(=O)(=O)c2nc(-c3ccc4c(c3)OCO4)cc(C(F)(F)F)n2)c1 | 11.6 µM (active)
COCc1cc(=O)[nH]c2cc(NC(=O)C(F)(F)F)c(C)cc12 | inactive
CC1(C)CC(=O)C=C(NCCCN2CCCC2=O)C1 | inactive
CC(C)C(c1nnnn1C(C)(C)C)N1CCN(Cc2cccnc2)CC1 (stereo unspecified) | inactive
CCN(CC)S(=O)(=O)c1ccc(N2CCOCC2)c(NC(=O)C2COc3ccccc3O2)c1 (stereo unspecified) | 16.4 µM (active)
CC(C)(C)C(=O)N1CCC[C@@]1(CO)C(=O)O | inactive
Cn1c(SCc2nc3ccccc3s2)nnc1-c1ccc2c(c1)OCO2 | inactive
CC1CCCCC1NC(=O)Cn1cnc2c1c(=O)n(C)c(=O)n2C (stereo unspecified) | inactive
COc1ccc(S(=O)(=O)NCC(c2ccco2)N2CCOCC2)cc1 (stereo unspecified) | inactive
COc1cc(NC(=O)C2CCN(c3cnccn3)CC2)cc(OC)c1 | inactive
CCOc1ccc(N=C2NC(=O)S/C2=C\c2ccc(O)cc2)cc1 | inactive
CC(C)CC(CO)N1CCN(C(=O)c2ccc(Cl)cc2Cl)CCC1=O (stereo unspecified) | inactive
O=C(CSc1nnc(CNC(=O)c2ccc(F)cc2)o1)Nc1ccc2c(c1)OCO2 | inactive
CC(C)C[C@H](NC(=O)Nc1cccc(C(F)(F)F)c1)C(=O)O | inactive
CCC(=O)Nc1ccccc1C(=O)N1CCN(Cc2ccccc2)CC1 | inactive
COc1cc(NC(=O)COC(=O)c2cnc(C)cn2)c(C)cc1[N+](=O)[O-] | inactive
CCOC(=O)N1CCN(S(=O)(=O)c2ccc(C(=O)Nc3ccc(F)cc3F)cc2)CC1 | 1.64 µM (active)
O=C1CC(c2ccccc2)CC(O)=C1C=NCCN1CCOCC1 (stereo unspecified) | inactive
Cc1c(C(=O)N2CCCC2)c(S(=O)(=O)NCC(C)c2ccccc2)c(C)n1C (stereo unspecified) | inactive
COc1ccc(N2CCN(C(=O)c3cccs3)CC2)cc1 | inactive
Nc1nnnn1/N=C/c1cccc(Br)c1 | inactive
CCc1nc2cc(C(=O)NCC3CCS(=O)(=O)C3)cc(NC(=O)c3ccccc3OC)c2n1C (stereo unspecified) | inactive
CCC(C(=O)OC)n1cnc2c(oc3ccccc32)c1=O (stereo unspecified) | inactive
COc1ccc(NC(=O)CN2C(=O)NC(C)(c3ccccc3)C2=O)cn1 (stereo unspecified) | inactive
CC(=O)OCCN(CCCn1c(-c2ccncc2)nc2ccccc21)c1nc(-c2ccc(C)cc2)cs1 | inactive
CC(C)Cn1cnc2c1c(=O)n(CC(O)c1ccccc1)c(=O)n2CC(C)C (stereo unspecified) | inactive

Compound | Potency
COC(=O)c1ccccc1NC(=O)C1CCN(C(=O)N2CCOc3ccccc32)CC1 | 23.1 µM (active)
CSc1ncccc1C(=O)Nc1ccc2c(c1)OCO2 | inactive
CC(CC(=O)C1C(C)C=CCC1(C)C)NNC(N)=O (stereo unspecified) | inactive
CN(C)CCNC(=O)Nc1cccc(Cl)c1Cl | inactive
CCOC(=O)c1nc(Nc2ccc(C(=O)OC)cc2)c2ccccc2n1 | 8.2 µM (active) and 20.6 µM (active)
COc1ccc(S(=O)(=O)N2CCN(CC(=O)N3CCNC3=O)CC2)cc1OC | inactive
O=C(CSc1nc(-c2cccc(F)c2)[nH]c1-c1ccccc1)Nc1ccc2c(c1)OCO2 | 10.3 µM (active)
O=C(N[C@H]1C/C=C\C(c2ccc(F)cc2)N(Cc2ccccc2)C(=O)C1)OCC1c2ccccc2-c2ccccc21 (stereo partly specified) | 20.6 µM (active)
COCCn1c(=O)c(C)nc2cnc(N(C)C)nc21 | inactive
Cc1ccc(CNC(=O)C2CCN(S(=O)(=O)c3ccc4nc5c(c(C(=O)O)c4c3)CC(C)CC5)CC2)cc1 (stereo unspecified) | inactive
COc1ccc(-c2cc(NC(C)=O)c3ncc(-c4cc(OC)c(OC)c(OC)c4)n3c2)cn1 | 2.91 µM (active)
Cc1ccc(S(=O)(=O)N2CCCC2C(=O)OCc2nc3sc(C)c(C)c3c(=O)[nH]2)cc1 (stereo unspecified) | inactive
COc1ccc(N2C(=O)c3ccccc3NC2c2ccc(OC)c(CN3CCOCC3)c2)cc1 (stereo unspecified) | inactive
COc1cc(OC)cc(-c2sc3ccc(OC)cc3c2-c2ccc3cc[nH]c3c2)c1 | inactive
c1ccc(NCc2cccc3ccccc23)nc1 | inactive
COc1ccccc1CCNC(=O)CSc1nnc2ccc(-c3cccnc3)nn12 | inactive
COC(=O)C1=C(C)N(C)C(C)=C(C(=O)OC)C1c1cccc(Br)c1 | inactive
CCOC(=O)c1ccccc1NC(=S)N1CCC(C(N)=O)CC1 | inactive
C=CCn1c(SCC(=O)/C(C#N)=C(\C)N)nc2sc(C)c(C)c2c1=O | inactive
Cc1c(-c2ccccc2)n[nH]c1C(=O)N=Nc1c(O)[nH]c2ccccc12 | 23.1 µM (active)
C[C@@H]1CN([C@@H](C)CO)S(=O)(=O)c2ccc(-c3ccc(C(=O)N(C)C)cc3)cc2O[C@@H]1CN(C)Cc1ccccc1C(=O)O | inactive
O=C(Nc1nnc(-c2ccc(F)cc2)s1)c1c(F)cccc1Cl | inactive
CS(=O)(=O)c1ccc(C(=O)OCC(=O)NNC(=O)COc2ccc(Cl)cc2)cc1 | inactive
O=C(Nc1nnc(-c2ccc(Cl)cc2)o1)c1ccccc1Br | 18.4 µM (active)
Cc1nc(NC(=O)C23CCC(C)(C(=O)O2)C3(C)C)sc1C (stereo unspecified) | inactive
Oc1ccc(Br)cc1/C=N/Nc1ccccn1 | 3.66 µM (active)

Compound | Potency
CCOC(=O)c1cn(CC)c2cc(F)c(F)cc2c1=O | inactive
S=c1[nH]nc(-c2cc(-c3ccsc3)n[nH]2)n1-c1ccccc1 | inactive
CCS(=O)(=O)C1=NSC2=NC(=O)/C(=C\c3ccc(OS(=O)(=O)c4ccccc4)cc3)C(=N)N21 | inactive
COCC(=O)Nc1cc(C(=O)N2CCCC(c3ccccc3)CC2)c2c(c1)nc(-c1ccncc1)n2C (stereo unspecified) | inactive
Cc1ccccc1OCC(=O)NCC(=O)OCC(=O)c1ccc2ccccc2c1 | inactive
O=S(=O)(c1ccc(Br)c2ccccc12)N1CCOCC1 | inactive
COc1cc([N+](=O)[O-])cc([N+](=O)[O-])c1NC(=O)N1CCOCC1 | inactive
COC(=O)c1ccc(CN2CCCC(C(=O)Nc3cccc(-n4cnnn4)c3)C2)cc1 (stereo unspecified) | 16.4 µM (active)
CCOc1ccc(CCNC(=O)Nc2ccccc2)cc1OCC | inactive
CCOC(=O)CNC(=O)c1cc2c(=O)n3cccc(C)c3nc2s1 | inactive
COc1cccc(NC(=O)COC(=O)/C=C/c2ccco2)c1 | inactive
C/C(=N\NC(=O)COc1c(C)cccc1C)c1cccs1 | inactive
CCC(CC)c1nnc(NC(=O)C2=COCCO2)s1 | inactive
CCn1c(SCC(=O)Nc2ccc3c(c2)OCCO3)nnc1-c1ccncc1 | inactive
O=C(CSc1nn(-c2ccc(F)cc2)c(=S)s1)NC1CCS(=O)(=O)C1 (stereo unspecified) | inactive
CC(C)Cn1c(SCC(=O)Nc2ccc(Cl)cc2F)nc(O)cc1=O | inactive
N=c1c2c3c(sc2ncn1N)CCCC3 | inactive
N#C/C(C(=O)N1CCOCC1)=C1/SC(Cc2ccc(F)cc2)C(=O)N1c1ccccc1 (stereo unspecified) | inactive
CSc1nc(O)c(Cc2ccccc2)c(=O)[nH]1 | inactive
COc1ccccc1CSc1nc2ccccc2[nH]1 | inactive
CCN(CC)CCNC(=O)c1ccc(NC(=O)c2cc(-c3ccncc3)nc3ccccc23)cc1 | 23.1 µM (active)
Cc1ccc(C(=O)CC2(O)C(=O)N(CCc3ccccc3)c3ccc(Br)cc32)cc1 (stereo unspecified) | 16.4 µM (active)
O=C(Nc1nc2ccc(F)cc2s1)c1nc(SCc2ccccc2F)ncc1Cl | inactive
O=C(CN1C(=O)NC2(CCCC2)C1=O)Nc1ccc(F)c(F)c1F | inactive
